40 compounds from PubChem BioAssay (Tox21) can be followed below.

Several values for one entry are separate records, joined by “and”; a condition that tells them apart may be missing. Equal values may be shown once. Records with an inconclusive call do not appear. Values without a mark were called inactive. Activity calls are given as the source filed them. Calls follow the shape of the dose curve; as a rule, active = well fitted curve in the direction sought with a large enough effect in the repeat runs; inconclusive = weak or mixed curves; inactive = no such curve, though single readings can be large; an effect the other way counts as inactive or inconclusive.

Assay [1] has as its target Cytochrome P450 2C19 (Homo sapiens) (UniProt P33261). The assay is described as follows: Cytochrome P450 Family 2 Subfamily C Member 19 (CYP2C19) small molecule antagonists: luciferase reporter qHTS assay (AID 1671197). Also: nearly all actives have a fitted effect of over 65% in size. As to activity change, negative = inhibition: series mostly up to about 120 µM. A digest of the protocol: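 P450-Glo CYP2C19 system: enzyme-substrate mix with compound 10 min at room temperature, then NADPH regeneration solution, 1 h at 37C. Proluciferin-to-luciferin conversion detected by luminescence after 20 min with detection reagent; ketoconazole as positive control.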

The target in assay [2] is Cytochrome P450 2C9 (Homo sapiens) (UniProt P11712). The assay is described as follows: Cytochrome P450 Family 2 Subfamily C Member 9 (CYP2C9) small molecule antagonists: luciferase reporter qHTS assay (AID 1671198). Also: nearly all actives have a fitted effect of over 50% in size. As to activity change, negative = inhibition: series mostly up to about 120 µM. A digest of the protocol: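 CYP2C9 activity was measured with a P450-Glo proluciferin substrate. Enzyme–substrate mix was held with compound for 10 min at room temperature, then NADPH regeneration solution was added for 1 h at 37C. Luciferin product was read as luminescence.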

The target in assay [3] is Cytochrome P450 1A2 (Homo sapiens) (UniProt P05177). Put plainly: Cytochrome P450 Family 1 Subfamily A Member 2 (CYP1A2) small molecule antagonists: luciferase reporter qHTS assay (AID 1671199). Also: nearly all actives have a fitted effect of over 50% in size. As to activity change, negative = inhibition: series mostly up to about 120 µM. The method in brief: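 Human CYP1A2 activity measured with a P450-Glo proluciferin substrate; compounds in DMSO preincubated 10 min at room temperature with enzyme-substrate mix, then NADPH regeneration system added for 1 h. Luciferin detection reagent, 20 min, luminescence read.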

The target in assay [4] is Cytochrome P450 3A4 (Homo sapiens) (UniProt P08684). Put plainly: Cytochrome P450 Family 3 Subfamily A Member 4 (CYP3A4) small molecule antagonists: luciferase reporter qHTS assay (AID 1671201). Also: nearly all actives have a fitted effect of over 50% in size. As to activity change, negative = inhibition: series mostly up to about 120 µM. The method in brief:
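Relative luminescence units after 20 min with luciferin detection reagent served as read-out. Beforehand, CYP3A4 turned over a proluciferin substrate for 1 h at room temperature with NADPH regeneration, following 10 min compound preincubation.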

For assay [5], the target named is Voltage-gated inwardly rectifying potassium channel KCNH2 (Homo sapiens) (UniProt Q12809). Put plainly: Human Ether-a-go-go-Related Gene (hERG) channel small molecule antagonists: fluorescence cell-based qHTS assay (AID 1671200). Also: nearly all actives have a fitted effect of over 50% in size.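 As to activity change, negative = inhibition: hERG-expressing U2OS cells given a thallium stimulus after FluxOR II dye loading; series mostly up to about 77 µM.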 A digest of the protocol:
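Thallium served as the potassium surrogate; its influx into dye-loaded U2OS cells carrying the channel was measured by fluorescence over 2 min.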
% is scaled to controls: 0 for no effect and ±100 for the full control effect; potency is read from the fitted curve at half-maximal effect.

Chain of Voltage-gated inwardly rectifying potassium channel KCNH2 (Homo sapiens) (Q12809 whole entry, looked up): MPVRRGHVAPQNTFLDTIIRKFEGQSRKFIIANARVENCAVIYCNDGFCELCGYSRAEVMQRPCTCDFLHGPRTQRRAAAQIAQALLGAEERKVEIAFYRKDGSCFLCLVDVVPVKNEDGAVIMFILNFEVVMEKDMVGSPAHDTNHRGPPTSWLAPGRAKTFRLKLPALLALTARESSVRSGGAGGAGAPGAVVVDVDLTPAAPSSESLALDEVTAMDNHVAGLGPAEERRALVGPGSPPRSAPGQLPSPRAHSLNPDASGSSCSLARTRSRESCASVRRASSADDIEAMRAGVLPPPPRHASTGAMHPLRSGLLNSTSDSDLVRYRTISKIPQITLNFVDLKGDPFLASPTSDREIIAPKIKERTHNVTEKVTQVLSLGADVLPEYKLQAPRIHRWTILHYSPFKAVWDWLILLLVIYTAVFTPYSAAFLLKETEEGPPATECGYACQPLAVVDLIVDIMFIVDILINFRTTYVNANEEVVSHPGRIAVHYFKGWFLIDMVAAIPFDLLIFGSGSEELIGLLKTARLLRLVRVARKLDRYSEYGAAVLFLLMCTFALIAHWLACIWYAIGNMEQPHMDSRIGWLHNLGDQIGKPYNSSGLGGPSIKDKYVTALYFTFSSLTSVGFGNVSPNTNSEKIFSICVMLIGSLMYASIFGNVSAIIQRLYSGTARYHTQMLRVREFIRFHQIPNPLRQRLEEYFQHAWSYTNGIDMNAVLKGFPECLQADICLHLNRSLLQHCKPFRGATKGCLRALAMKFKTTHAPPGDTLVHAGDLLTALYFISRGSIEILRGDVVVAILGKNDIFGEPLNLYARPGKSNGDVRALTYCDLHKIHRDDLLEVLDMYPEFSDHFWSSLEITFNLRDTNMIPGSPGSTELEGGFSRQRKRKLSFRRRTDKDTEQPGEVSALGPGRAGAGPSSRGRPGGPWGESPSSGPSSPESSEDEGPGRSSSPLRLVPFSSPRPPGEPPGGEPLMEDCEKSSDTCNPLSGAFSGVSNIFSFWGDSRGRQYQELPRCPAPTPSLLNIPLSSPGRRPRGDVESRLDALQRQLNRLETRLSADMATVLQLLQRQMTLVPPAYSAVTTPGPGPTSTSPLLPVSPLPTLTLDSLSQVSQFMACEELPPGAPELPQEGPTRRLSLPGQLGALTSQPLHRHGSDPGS
Chain of Cytochrome P450 1A2 (Homo sapiens) (P05177 whole entry, looked up): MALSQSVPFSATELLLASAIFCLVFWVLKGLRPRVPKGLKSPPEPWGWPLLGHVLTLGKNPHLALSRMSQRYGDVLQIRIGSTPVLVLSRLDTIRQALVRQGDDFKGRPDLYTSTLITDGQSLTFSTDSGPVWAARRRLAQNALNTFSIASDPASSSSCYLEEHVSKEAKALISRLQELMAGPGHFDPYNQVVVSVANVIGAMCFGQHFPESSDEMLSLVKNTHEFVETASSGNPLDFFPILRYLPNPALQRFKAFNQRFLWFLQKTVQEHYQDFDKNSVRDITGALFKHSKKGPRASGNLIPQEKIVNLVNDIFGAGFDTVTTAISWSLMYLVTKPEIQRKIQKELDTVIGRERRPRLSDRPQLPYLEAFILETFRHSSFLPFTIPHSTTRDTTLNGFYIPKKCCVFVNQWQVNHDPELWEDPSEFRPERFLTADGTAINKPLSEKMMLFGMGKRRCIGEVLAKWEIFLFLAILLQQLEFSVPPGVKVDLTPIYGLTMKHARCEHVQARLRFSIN
Chain of Cytochrome P450 3A4 (Homo sapiens) (P08684 whole entry, looked up): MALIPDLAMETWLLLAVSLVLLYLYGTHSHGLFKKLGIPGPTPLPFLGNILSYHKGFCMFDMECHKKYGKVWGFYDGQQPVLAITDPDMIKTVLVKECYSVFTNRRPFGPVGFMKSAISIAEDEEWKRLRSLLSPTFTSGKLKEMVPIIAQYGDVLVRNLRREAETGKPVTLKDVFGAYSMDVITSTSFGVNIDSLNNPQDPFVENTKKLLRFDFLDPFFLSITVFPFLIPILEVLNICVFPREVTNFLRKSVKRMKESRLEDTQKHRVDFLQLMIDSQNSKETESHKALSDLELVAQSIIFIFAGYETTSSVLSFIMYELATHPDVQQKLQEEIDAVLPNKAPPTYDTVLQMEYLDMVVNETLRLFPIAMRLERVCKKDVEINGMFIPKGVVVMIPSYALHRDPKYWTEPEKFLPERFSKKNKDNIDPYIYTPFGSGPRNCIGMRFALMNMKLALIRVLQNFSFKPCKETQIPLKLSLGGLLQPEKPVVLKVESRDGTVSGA
Chain of Cytochrome P450 2C9 (Homo sapiens) (P11712 whole entry, looked up): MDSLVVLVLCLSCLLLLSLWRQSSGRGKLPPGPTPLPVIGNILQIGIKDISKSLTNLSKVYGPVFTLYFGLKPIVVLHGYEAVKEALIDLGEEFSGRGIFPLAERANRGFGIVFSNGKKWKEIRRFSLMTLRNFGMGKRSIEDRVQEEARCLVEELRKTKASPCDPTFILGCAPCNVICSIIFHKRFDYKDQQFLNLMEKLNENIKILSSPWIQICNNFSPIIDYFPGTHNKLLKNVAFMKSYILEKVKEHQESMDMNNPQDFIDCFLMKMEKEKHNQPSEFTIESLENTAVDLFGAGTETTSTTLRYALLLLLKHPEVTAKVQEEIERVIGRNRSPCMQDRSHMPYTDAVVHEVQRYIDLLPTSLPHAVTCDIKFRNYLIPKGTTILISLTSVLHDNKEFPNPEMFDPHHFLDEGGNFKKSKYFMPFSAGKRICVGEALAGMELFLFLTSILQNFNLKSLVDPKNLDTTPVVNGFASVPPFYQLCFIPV
Chain of Cytochrome P450 2C19 (Homo sapiens) (P33261 whole entry, looked up): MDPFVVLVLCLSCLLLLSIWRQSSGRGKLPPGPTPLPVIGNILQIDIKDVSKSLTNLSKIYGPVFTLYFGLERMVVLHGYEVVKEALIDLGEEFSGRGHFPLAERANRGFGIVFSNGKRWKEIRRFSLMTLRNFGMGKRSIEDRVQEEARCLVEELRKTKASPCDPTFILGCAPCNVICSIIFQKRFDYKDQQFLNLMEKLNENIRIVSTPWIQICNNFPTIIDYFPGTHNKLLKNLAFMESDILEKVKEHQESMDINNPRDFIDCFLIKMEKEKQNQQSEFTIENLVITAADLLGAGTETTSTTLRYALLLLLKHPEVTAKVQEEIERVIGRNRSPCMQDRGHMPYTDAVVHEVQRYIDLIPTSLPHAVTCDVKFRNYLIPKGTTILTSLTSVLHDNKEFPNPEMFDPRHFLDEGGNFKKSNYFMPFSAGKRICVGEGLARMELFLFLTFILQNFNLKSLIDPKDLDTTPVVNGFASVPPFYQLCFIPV

As to `O=C1c2ccccc2C(=O)N1SC1CCCCC1`, the Potency in assay [1] is 25.2 µM (active) and 39.9 µM (active); in assay [2], 3.99 µM (active) and 7.1 µM (active); in assay [3] it was 35.5 µM (active) and 35.6 µM (active). For the same compound, the Potency entry in assay [4] is “inactive”.

`C#C[C@]1(OC(C)=O)CC[C@H]2[C@@H]3CCC4=C[C@@H](OC(C)=O)CC[C@@H]4[C@H]3CC[C@@]21C`: the Potency in assay [1] is 21.9 µM (active); in assay [2] it was 12.3 µM (active). The Potency result in assay [3], in assay [5] and in assay [4] was “inactive” in each case.

With `COc1cccc(OC)c1C(=O)O`, the Potency entry in assay [1], in assay [2], in assay [5] and in assay [4] was “inactive” in each case.

For the compound `CCCCCc1ccc(Cl)cc1`, the Potency entry in assay [1], in assay [3] and in assay [4] was “inactive” throughout.

Take `O=C(O)Cc1ccccc1Nc1c(Cl)cccc1Cl`: the Potency entry in assay [1], in assay [3], in assay [5] and in assay [4] was “inactive” throughout.

Consider `CCCCOC(=O)CO`, for which the Potency result in assay [1], in assay [2], in assay [5] and in assay [4] was “inactive” in each case.

As to `CCO[Si](OCC)(OCC)OCC`, the Potency entry in assay [1], in assay [2], in assay [5] and in assay [4] was “inactive” each time.

Consider `Cc1cc(C(C)(C)C)c(O)c(C)c1Cn1c(=O)n(Cc2c(C)cc(C(C)(C)C)c(O)c2C)c(=O)n(Cc2c(C)cc(C(C)(C)C)c(O)c2C)c1=O`, for which the Potency is 6.33 µM (active) in assay [1], 31.7 µM (active) in assay [3] and 7.97 µM (active) in assay [4]. For the same compound, the Potency entry in assay [5] was “inactive”.

As for `OC1CCCc2ccccc21` (stereo unspecified), the Potency entry in assay [1], in assay [2], in assay [5] and in assay [4] was “inactive” each time.

`CC(C(=O)O)c1ccc2c(c1)[nH]c1ccc(Cl)cc12` (stereo unspecified): the Potency entry in assay [1], in assay [5] and in assay [4] was “inactive” in each case.

For the compound `CC1(C)CC(O)CC(C)(C)N1`, the Potency entry in assay [1], in assay [2], in assay [5] and in assay [4] was “inactive” in each case.

As for `CN(C)c1ccc(C(=C2C=CC(=[N+](C)C)C=C2)c2ccc(N(C)C)cc2)cc1`, the Potency in assay [1] was 19.9 µM (active) and 22.4 µM (active) and 21.9 µM (active); in assay [3] it was 11.2 µM (active) and 20 µM (active) and 10.2 µM (active); in assay [5], 3.45 µM (active) and 3.47 µM (active) and 2.68 µM (active).

As for `C=CC(=O)Nc1cc2c(Nc3ccc(F)c(Cl)c3)ncnc2cc1OCCCN1CCOCC1`, the Potency result in assay [1], in assay [3] and in assay [5] was “inactive” throughout. In addition, the Potency in assay [4] is 12.3 µM (active).

As for `CCCCCCCCCCCCCCCC[N+](C)(C)CC`, the Potency result in assay [1] and in assay [3] was “inactive” each time.

As to `O=C(Oc1ccccc1)Oc1ccccc1`, the Potency in assay [1] is 79.3 µM (active); in assay [3], 35.4 µM (active). Also, the Potency entry in assay [5] and in assay [4] was “inactive” in each case.

As to `Oc1cc(Cl)cc(Cl)c1Cl`, the Potency result in assay [1], in assay [5] and in assay [4] was “inactive” throughout. In assay [3], the Potency is 16.3 µM (active).

On to `C=CCn1c(=O)n(CC=C)c(=O)n(CC=C)c1=O`, for which the Potency in assay [1] is 1.12 µM (active); in assay [3] it was 31.6 µM (active); in assay [4], 2.82 µM (active). The Potency result in assay [5] was “inactive”.

Consider `CC(C)(C)c1ccc(C(O)CCCN2CCC(C(O)(c3ccccc3)c3ccccc3)CC2)cc1` (stereo unspecified), for which the Potency result in assay [1], in assay [3] and in assay [4] was “inactive” each time.

Consider `CC1=CCC(=C(C)C)CC1`, for which the Potency in assay [1] is 79.6 µM (active); in assay [2] it was 39.9 µM (active); in assay [4] it was 20 µM (active). The Potency result in assay [5] is “inactive”.

In the case of `CCOc1ccc2ccccc2c1C(=O)N[C@@H]1C(=O)N2[C@@H]1SC(C)(C)[C@@H]2C(=O)O`, the Potency entry in assay [1], in assay [2], in assay [5] and in assay [4] was “inactive” throughout.

On to `CC(C)Cn1cnc2c(N)nc3ccccc3c21`, for which the activity change, negative = inhibition is 10.1% [at 23.6 µM] in assay [1], -3.29% [at 23.6 µM] in assay [2], -8.33% [at 15.8 µM] in assay [5] and 54.2% [at 23.6 µM] in assay [4].

As to `FC(F)(F)c1cccc(Cl)c1`, the Potency in assay [1] is 69.7 µM (active). Also, the Potency entry in assay [3], in assay [5] and in assay [4] was “inactive” each time.

`C=CCCC(=O)/C=C/C1C(C)=CCCC1(C)C` (stereo unspecified): the Potency in assay [1] and in assay [4] was 17.8 µM (active) throughout. For the same compound, in assay [3], the Potency result is “inactive”.

On to `CCC(=O)C(=O)CC`, for which the Potency was 41.6 µM (active) in assay [1] and 5.88 µM (active) in assay [4]. Further, the Potency entry in assay [3] and in assay [5] was “inactive” each time.

On to `CN1CCN2c3ccccc3Cc3ccccc3C2C1` (stereo unspecified), for which the Potency result in assay [1], in assay [2] and in assay [4] was “inactive” in each case.

In the case of `O=S(=O)(O)c1ccccc1/C=C/c1ccc(-c2ccc(/C=C/c3ccccc3S(=O)(=O)O)cc2)cc1`, the Potency result in assay [1], in assay [3], in assay [5] and in assay [4] was “inactive” in each case.

In the case of `C=C(C)C(=O)OCCCCCCCCCC`, the Potency in assay [1] is 56.8 µM (active). The Potency result in assay [3], in assay [5] and in assay [4] was “inactive” throughout.

`CCC(C)(CCC(C)C)C(=O)[O][Sn]([CH3])([CH3])[O]C(=O)C(C)(CC)CCC(C)C` (stereo unspecified): the results for the Potency in assay [1] and in assay [2] were 56.4 µM (active) and 25.2 µM (active), respectively. The Potency result in assay [5] and in assay [4] was “inactive” each time.

As to `CNc1ccc([N+](=O)[O-])cc1`, the Potency in assay [1] and in assay [3] was 35.7 µM (active) throughout. Besides, the Potency entry in assay [5] and in assay [4] was “inactive” each time.

`COC(C)=O`: the Potency result in assay [1], in assay [2], in assay [5] and in assay [4] was “inactive” in each case.

In the case of `O=C1OC2(c3ccc(O)cc3Oc3cc(O)ccc32)c2ccc(N=C=S)cc21`, the Potency in assay [1] and in assay [2] was 72.3 µM (active) throughout. Further, the Potency result in assay [5] and in assay [4] was “inactive” each time.

Consider `Sc1nc2ccccc2s1`, for which, in assay [1], the Potency was 7.96 µM (active). Besides, the Potency entry in assay [5] and in assay [4] was “inactive” each time.

For `Cc1ccc(N/N=c2\c(=O)cc/c(=N\Nc3ccc(S(=O)(=O)O)cc3)c2=O)c(C)c1`, the figures for the Potency in assay [1] and in assay [2] were 79.6 µM (active) and 35.6 µM (active), respectively. The Potency entry in assay [5] and in assay [4] was “inactive” throughout.

With `CCC(CC)C(C)CCOC(C)=O` (stereo unspecified), the Potency entry in assay [1], in assay [3], in assay [5] and in assay [4] was “inactive” throughout.

In the case of `CCCCCCCCCCCC(=O)OCC(C)OC(=O)CCCCC(=O)O` (stereo unspecified), the Potency result in assay [1] and in assay [5] was “inactive” in each case. The Potency is 7.76 µM (active) in assay [2] and 8.71 µM (active) in assay [4].

For `CCCCCCCCCCOC(=O)c1ccccc1C(=O)OCCCCCCCC`, the Potency entry in assay [1], in assay [3], in assay [5] and in assay [4] was “inactive” in each case.

For `C1CCC(SSC2CCCCC2)CC1`, the Potency result in assay [1], in assay [5] and in assay [4] was “inactive” in each case. Moreover, in assay [3], the Potency is 25.2 µM (active).

Turning to `CCC(COC(=O)CCS)(COC(=O)CCS)COC(=O)CCS`, the Potency was 5.64 µM (active) in assay [1], 28.3 µM (active) in assay [2] and 3.56 µM (active) in assay [4].

As for `CCCCCCC1CCCC(=O)O1` (stereo unspecified), the Potency result in assay [1], in assay [5] and in assay [4] was “inactive” each time. Also, the Potency in assay [2] was 25.2 µM (active).

In the case of `Cc1c(C)c2c(c(C)c1OC(=O)c1cccnc1)CC[C@@](C)(CCC[C@H](C)CCC[C@H](C)CCCC(C)C)O2`, the Potency result in assay [1], in assay [2], in assay [5] and in assay [4] was “inactive” throughout.
